Laboratory results published in PubChem BioAssay.
Inconclusive results are not listed. Active and inactive are the calls of the source.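 The calls were made as follows, unless noted: active = inhibition above the screen-wide mean plus 3 SD, about 51%; inactive = the rest.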

Columns and labels:
[1] = yeast TOR pathway RPL19A-GFP modulators, primary screen, cell-based, S. cerevisiae, multiplex flow cytometry (AID 1862; in the data active = percent of DMSO control GFP below about 86%;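 also: lower values mimic rapamycin by blocking the RPL19A rise seen in DMSO cells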); details: S. cerevisiae RPL19A-GFP strain, flow cytometry fluorescence, 3 h; at 10 µM; stronger effect = lower value
[2] = modulators of MEP2-GFP levels in yeast, primary screen, S. cerevisiae, multiplex flow cytometry (AID 1867;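 active = GFP response, as percent of the DMSO control, above the screen-wide mean plus 3 SD, about 139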;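 also: median GFP channel fluorescence of barcode-gated MEP2-GFP cells measured by flow cytometry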); details: S. cerevisiae MEP2-GFP strain, 3 h, at 10 µM, stronger effect = higher value, 100% means same as DMSO wells
[3] = modulators of CIT2-GFP expression in yeast, primary screen, S. cerevisiae, GFP fusion, multiplex flow cytometry (AID 1870;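 active = percent response above a set limit, the screen-wide mean plus 3 SD, cut at about 130% in these data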;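 also: barcoded CIT2-GFP strain pooled with four other GFP strains with rapamycin as positive control; median GFP fluorescence per well over plate mean of DMSO wells so 100% = DMSO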); details: 3 h, at 10 µM, stronger effect = higher value
[4] = modulators of LAP4-GFP expression in yeast, primary screen, S. cerevisiae, multiplex flow cytometry (AID 1873;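 active = GFP signal, as percent of the solvent control, above the screen mean plus 3 SD, about 149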); details: 3 h, at 10 µM, stronger effect = higher value
[5] = modulators of AGP1-GFP expression in yeast TOR pathway, primary screen, cell-based, multiplex flow cytometry, S. cerevisiae (AID 1887;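 active = GFP signal above the screen-wide mean plus 3 SD, that is over about 124.5% of the solvent control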;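 also: AGP1-GFP fusion strain of S. cerevisiae within a five-strain barcoded multiplex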); details: 3 h, at 10 µM, stronger effect = higher value
[6] = inhibitors of CD8+ T cell-vesicle binding, pilot screen, LFA-1/ICAM-1 modulator project, MLPCN validation set, flow cytometry (AID 2523;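 active = response below a set limit, under 55% cells CD8-positive and vesicle-bound, and CD8 cells' 90th-percentile brightness under 279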;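 as to vesicle binding response: mean PE anti-B7-1 fluorescence of CD8+ cells relative to row control; 100% = QL9-loaded vesicles with DMSO vehicle in the same plate row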); details: 2C mouse CD8+ T cells, at 7 µM, stronger effect = lower value; double positive events: measured here: CD8+/vesicle+ event percentage
[7] = molecular target: Integrin beta-1 (Homo sapiens) + Integrin alpha-4 (Homo sapiens) (UniProt P13612+P05556); test: inhibition of HUTS-21 binding to VLA-4, pilot screen, VLA-4 allosteric modulator project, U937 cells, HUTS-21 mAb, flow cytometry, validation set (AID 2674;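 active = inhibition above 50%, about 3 SD of the validation set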;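 also: antibody binding induced by the VLA-4 ligand LDV present at three times its Kd; 0% = LDV ligand with antibody and no compound and 100% = antibody without LDV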); details: HUTS-21 LIBS mAb binding, at 6.7 µM, stronger effect = higher value, binding induced by LDV ligand
[8] = superoxide lowering in aged yeast cells, pilot screen, validation compound set (AID 2706;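 active = superoxide response below 65% of plate, a cut near 3 SD across the whole screen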;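 also: yeast exposed to compound for one week at 30 degrees C before staining; 100% = mean of all compound wells on the same plate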); details: S. cerevisiae aging, superoxide DHE fluorescence; at 10 µM; stronger effect = lower value
[9] = molecular target: Beta-adrenergic receptor kinase 1 (Homo sapiens) (UniProt P25098); test: GRK2 binders displacing RNA aptamer, biochemical, validation, human GRK2, bead flow cytometry (AID 488806;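 active = aptamer binding inhibition above 30%, about 3 SD of noise from non-fluorescent compounds; inactive = inhibition at or below 30%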); details: bead-bound GRK2, FAM-aptamer displacement, at 10 µM, stronger effect = higher value
[10] = molecular target: Beta-2 adrenergic receptor (Homo sapiens) (UniProt P07550); test: beta2AR agonists driving receptor internalization, pilot screen, cell-based, FAP fluorogen, flow cytometry, validation set (AID 504459;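 active = percent response above 42, roughly 3 SD of non-fluorescent test compounds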;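 also: agonist-driven loss of surface beta2AR via internalization measured by FAP dye flow cytometry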); details: Am2.2-beta2AR cells, FAP surface receptor flow cytometry; at 10 µM; stronger effect = higher value
[11] = molecular target: AP-2 complex subunit beta (Homo sapiens) (UniProt P63010); test: inhibitors of arrestin peptide binding to AP2, pilot screen, biochemical, validation set, GST-AP2 beads, flow cytometry (AID 504541;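 active = inhibition above 54%, about 3 SD of non-fluorescent compounds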;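 also: AP2 carries R879A mutation and is captured from E. coli lysate; bead-bound FITC arrestin peptide fluorescence measuring arrestin peptide binding to AP2; 0% = DMSO wells and 100% = excess unlabeled arrestin peptide control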); details: FITC arrestin peptide, at 10 µM, stronger effect = higher value, AP2 beta2 appendage fragment, R879A mutant
[12] = yeast V-ATPase proton transport modulators, S. cerevisiae, pHLuorin, HTS validation (AID 504600; in the data active = response above about 15%;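 also: plate controls were DMSO for no effect and reference compound for full effect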); details: S. cerevisiae pHLuorin cytosolic pH, at 10 µM, stronger effect = higher value
[13] = test system: anti-desmoglein-3 scFv antibody binding to human DSG3; test: inhibitors of anti-DSG3 scFv binding to DSG3, pilot screen, biochemical, validation compound set, bead-based, flow cytometry (AID 588368;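 active = binding below the plate cutoff, the plate median minus 3 SD, with a reading above zero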;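 also: signal is the median channel fluorescence of bead-bound GFP antibody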); details: Protein G beads, DSG3-Fc, scFv-GFP binding, at 10 µM, stronger effect = lower value
[14] = inhibitors of fungal efflux pumps CDR1, CDR2, MDR1, pilot screen, validation compound set, multiplex, phenotypic (AID 588506;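 active = efflux inhibition above 0.42, the validation set average plus 4 SD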;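 also: Nile Red retained in cells so higher fluorescence means more efflux inhibition; 0 = negative control wells and 1 = enniatin B 25 µM full block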); details: S. cerevisiae pump-expressing triplex, Nile Red efflux flow cytometry; at 10 µM; stronger effect = higher value; the pumps come from Candida albicans
[15] = molecular target: ATP-binding cassette sub-family B member 6 (Homo sapiens) (UniProt Q9NP58); test: ABCB6 transporter inhibitors, pilot screen, K562-ABCB6 cells, flow cytometry, validation set (AID 588550); details: K562-ABCB6 porphyrin accumulation, 1 h, at 10 µM, stronger effect = higher value;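 also: 0% = DMSO wells and 100% = benzethonium chloride 70 µM positive control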
[16] = promoters of myeloid differentiation in arrested cells, primary screen, cell-based, GFP/MAC1 double positive, flow cytometry, validation set (AID 588685;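 active = differentiation response of at least 50%, scaled between solvent and reference control, from cells with both markers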;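 also: compound exposure lasts four days before antibody staining and flow analysis; 0% = DMSO wells and 100% = 5 µM fulvestrant positive control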); details: ER-HoxA9 marrow cells, stronger effect = higher value, normalized: vehicle 0, fulvestrant 100

Sequence of Integrin beta-1 (Homo sapiens) + Integrin alpha-4 (Homo sapiens) (P05556 whole entry, looked up): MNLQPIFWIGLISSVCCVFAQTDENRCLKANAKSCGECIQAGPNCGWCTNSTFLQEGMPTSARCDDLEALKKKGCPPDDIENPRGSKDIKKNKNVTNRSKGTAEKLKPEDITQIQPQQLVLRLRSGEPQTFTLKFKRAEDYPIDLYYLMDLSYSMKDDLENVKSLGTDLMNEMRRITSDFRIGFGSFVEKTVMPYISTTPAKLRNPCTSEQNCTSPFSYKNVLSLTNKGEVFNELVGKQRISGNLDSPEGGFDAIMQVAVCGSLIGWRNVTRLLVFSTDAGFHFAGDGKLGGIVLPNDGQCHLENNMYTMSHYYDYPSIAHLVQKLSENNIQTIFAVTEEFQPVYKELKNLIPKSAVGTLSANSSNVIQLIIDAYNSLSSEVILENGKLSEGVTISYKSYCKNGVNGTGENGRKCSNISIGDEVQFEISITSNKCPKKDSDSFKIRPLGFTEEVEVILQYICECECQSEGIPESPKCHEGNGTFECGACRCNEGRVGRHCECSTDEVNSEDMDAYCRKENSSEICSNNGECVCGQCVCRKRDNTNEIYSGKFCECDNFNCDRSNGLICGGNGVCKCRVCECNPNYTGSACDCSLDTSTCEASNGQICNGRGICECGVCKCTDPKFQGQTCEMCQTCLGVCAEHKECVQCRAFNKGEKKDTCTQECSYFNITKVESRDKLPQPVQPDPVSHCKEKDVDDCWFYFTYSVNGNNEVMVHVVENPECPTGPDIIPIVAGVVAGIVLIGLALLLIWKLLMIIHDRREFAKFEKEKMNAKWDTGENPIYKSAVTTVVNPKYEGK
Sequence of Integrin beta-1 (Homo sapiens) + Integrin alpha-4 (Homo sapiens) (P13612 whole entry, looked up): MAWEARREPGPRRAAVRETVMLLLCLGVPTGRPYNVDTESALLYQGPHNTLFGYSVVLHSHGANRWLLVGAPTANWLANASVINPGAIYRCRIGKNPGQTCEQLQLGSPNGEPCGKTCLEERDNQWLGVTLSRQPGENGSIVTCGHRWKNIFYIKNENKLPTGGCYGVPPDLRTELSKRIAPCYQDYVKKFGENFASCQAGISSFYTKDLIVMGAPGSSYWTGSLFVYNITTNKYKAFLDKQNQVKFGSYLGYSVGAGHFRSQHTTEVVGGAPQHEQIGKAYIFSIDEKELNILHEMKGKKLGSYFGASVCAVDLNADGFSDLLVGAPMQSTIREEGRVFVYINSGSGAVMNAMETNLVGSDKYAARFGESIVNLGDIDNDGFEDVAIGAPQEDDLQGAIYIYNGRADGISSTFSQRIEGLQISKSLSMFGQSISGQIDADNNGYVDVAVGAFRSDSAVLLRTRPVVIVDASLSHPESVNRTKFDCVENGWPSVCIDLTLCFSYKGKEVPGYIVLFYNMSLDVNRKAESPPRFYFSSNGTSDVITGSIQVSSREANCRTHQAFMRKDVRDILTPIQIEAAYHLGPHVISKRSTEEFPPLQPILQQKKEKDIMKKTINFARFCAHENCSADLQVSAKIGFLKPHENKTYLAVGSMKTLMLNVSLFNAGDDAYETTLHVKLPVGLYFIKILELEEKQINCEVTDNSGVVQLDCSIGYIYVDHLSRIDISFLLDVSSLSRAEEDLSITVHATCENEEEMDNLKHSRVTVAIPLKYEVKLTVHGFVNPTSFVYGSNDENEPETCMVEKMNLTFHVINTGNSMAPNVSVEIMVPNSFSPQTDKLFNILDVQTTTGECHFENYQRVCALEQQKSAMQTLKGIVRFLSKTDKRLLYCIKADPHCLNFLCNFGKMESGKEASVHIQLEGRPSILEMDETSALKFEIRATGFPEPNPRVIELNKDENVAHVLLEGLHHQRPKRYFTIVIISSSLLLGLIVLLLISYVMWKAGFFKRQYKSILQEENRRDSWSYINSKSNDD
Sequence of Beta-adrenergic receptor kinase 1 (Homo sapiens) (P25098 whole entry, looked up): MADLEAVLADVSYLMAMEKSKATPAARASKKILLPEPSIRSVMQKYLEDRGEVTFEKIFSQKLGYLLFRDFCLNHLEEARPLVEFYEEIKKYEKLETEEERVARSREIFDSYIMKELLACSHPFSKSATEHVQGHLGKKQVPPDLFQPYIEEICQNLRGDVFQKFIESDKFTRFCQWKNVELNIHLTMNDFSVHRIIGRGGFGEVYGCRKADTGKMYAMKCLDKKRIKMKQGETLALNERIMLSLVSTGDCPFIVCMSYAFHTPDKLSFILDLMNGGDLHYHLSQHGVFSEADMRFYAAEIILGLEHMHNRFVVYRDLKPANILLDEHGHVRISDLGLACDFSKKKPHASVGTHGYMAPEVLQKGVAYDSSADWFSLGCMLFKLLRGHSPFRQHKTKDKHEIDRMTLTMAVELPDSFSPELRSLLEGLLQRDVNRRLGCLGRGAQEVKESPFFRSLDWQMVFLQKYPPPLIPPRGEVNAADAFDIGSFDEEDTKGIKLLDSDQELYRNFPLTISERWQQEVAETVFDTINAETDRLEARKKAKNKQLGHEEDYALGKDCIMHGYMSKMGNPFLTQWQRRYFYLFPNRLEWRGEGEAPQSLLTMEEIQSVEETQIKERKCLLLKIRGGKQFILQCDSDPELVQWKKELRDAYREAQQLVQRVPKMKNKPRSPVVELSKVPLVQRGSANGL
Sequence of ATP-binding cassette sub-family B member 6 (Homo sapiens) (Q9NP58 whole entry, looked up): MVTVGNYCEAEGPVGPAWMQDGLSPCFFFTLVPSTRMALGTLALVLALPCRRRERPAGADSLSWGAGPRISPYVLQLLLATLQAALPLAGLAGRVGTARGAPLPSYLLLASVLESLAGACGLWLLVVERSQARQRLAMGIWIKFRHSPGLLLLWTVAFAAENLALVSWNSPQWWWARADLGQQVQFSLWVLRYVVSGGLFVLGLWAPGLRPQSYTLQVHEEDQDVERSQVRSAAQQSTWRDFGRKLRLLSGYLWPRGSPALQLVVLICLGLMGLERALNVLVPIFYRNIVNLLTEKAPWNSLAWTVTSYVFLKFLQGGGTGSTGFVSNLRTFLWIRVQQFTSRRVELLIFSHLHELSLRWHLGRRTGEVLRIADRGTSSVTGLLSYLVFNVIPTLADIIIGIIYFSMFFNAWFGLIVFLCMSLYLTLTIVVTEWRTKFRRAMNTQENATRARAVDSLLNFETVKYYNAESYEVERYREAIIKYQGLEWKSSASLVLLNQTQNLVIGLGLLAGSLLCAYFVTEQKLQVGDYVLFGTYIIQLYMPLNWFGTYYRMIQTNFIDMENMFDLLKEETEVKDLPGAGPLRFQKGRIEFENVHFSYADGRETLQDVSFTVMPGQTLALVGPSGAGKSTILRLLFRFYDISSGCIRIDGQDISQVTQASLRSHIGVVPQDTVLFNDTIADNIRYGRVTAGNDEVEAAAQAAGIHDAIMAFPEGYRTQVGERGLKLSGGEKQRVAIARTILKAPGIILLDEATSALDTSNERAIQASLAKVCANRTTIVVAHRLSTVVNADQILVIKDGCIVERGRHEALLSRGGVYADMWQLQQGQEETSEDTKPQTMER
Sequence of Beta-2 adrenergic receptor (Homo sapiens) (P07550 whole entry, looked up): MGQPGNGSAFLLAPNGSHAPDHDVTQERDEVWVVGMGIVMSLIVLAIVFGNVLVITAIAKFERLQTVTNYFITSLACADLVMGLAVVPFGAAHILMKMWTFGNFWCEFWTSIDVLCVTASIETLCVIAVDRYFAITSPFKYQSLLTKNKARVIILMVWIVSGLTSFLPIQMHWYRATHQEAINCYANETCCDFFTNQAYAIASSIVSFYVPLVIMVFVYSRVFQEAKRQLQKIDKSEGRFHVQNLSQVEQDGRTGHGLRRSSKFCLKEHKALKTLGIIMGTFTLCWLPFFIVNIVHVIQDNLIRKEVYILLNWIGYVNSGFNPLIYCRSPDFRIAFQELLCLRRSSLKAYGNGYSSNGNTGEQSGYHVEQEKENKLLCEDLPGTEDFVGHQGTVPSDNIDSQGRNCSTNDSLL
Sequence of AP-2 complex subunit beta (Homo sapiens) (P63010 whole entry, looked up, the tested form may be a part, one chain of several): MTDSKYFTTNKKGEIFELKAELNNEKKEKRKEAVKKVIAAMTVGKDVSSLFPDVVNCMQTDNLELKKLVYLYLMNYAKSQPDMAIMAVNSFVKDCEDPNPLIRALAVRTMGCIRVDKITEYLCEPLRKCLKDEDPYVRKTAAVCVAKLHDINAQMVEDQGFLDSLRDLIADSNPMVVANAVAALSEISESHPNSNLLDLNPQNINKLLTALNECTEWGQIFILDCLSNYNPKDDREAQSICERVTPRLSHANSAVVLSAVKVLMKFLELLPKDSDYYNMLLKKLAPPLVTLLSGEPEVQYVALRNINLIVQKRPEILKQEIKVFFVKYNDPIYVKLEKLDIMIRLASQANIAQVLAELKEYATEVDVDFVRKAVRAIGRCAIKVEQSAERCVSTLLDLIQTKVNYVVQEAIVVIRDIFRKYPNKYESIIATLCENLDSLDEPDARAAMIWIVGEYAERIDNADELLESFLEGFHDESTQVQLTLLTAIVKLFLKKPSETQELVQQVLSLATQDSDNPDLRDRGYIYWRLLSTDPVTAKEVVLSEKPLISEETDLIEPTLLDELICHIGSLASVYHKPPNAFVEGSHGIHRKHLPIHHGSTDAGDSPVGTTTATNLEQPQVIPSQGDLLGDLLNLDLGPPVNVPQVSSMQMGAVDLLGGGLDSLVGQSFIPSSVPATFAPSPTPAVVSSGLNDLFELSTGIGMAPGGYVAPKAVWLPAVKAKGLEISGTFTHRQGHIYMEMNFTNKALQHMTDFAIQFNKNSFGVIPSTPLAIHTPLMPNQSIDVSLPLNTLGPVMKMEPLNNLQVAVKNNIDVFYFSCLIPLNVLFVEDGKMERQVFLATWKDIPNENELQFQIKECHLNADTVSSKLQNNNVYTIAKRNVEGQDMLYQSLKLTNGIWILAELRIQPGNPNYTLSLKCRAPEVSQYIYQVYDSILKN

Row | SMILES | percent of DMSO control GFP [1] | GFP response vs DMSO [2] | percent response of DMSO control [3] | GFP response vs DMSO [4] | GFP response, % of DMSO [5] | double positive events [6] [%] | vesicle binding response [6] | inhibition [7] | superoxide response (% of plate) [8] | aptamer binding inhibition [9] | response [10] | inhibition [11] | response [12] | binding (% of control) [13] | efflux inhibition (fraction of control) [14] | inhibition [15] | differentiation response [16]
1 | COc1ccc(NC2=C(Cl)C(=O)N(c3ccccc3)C2=O)c(OC)c1 | 105% (inactive) | 110% (inactive) | 107% (inactive) | 106% (inactive) | 109% (inactive) | 60.1 | 159% (inactive) | -1.09% (inactive) | 94.5% (inactive) | 1% (inactive) | 1.18% (inactive) | 0.15% (inactive) | 1.06% (inactive) | 97% (inactive) | -0.25 (inactive) | -3% (inactive) | -4.57% (inactive)
2 | COCCCN1C(=O)C(=O)/C(=C(/O)c2ccc3c(c2)CC(C)O3)C1c1cccnc1 (stereo not drawn) | 101% (inactive) | 102% (inactive) | 101% (inactive) | 114% (inactive) | 111% (inactive) | 59 | 137% (inactive) | 3.14% (inactive) | 97.1% (inactive) | -1% (inactive) | -22.5% (inactive) | 1.96% (inactive) | -1.78% (inactive) | 108% (inactive) | 0 (inactive) | 4% (inactive) | -9.91% (inactive)
3 | O=c1[nH]c(=O)n([C@H]2C[C@H](O)[C@@H](CO)O2)cc1C(F)(F)F | 103% (inactive) | 101% (inactive) | 97.8% (inactive) | 94% (inactive) | 94.8% (inactive) | 58.6 | 48.9% (inactive) | -11.9% (inactive) | 108% (inactive) | 1% (inactive) | -1.49% (inactive) | 13.9% (inactive) | -1.8% (inactive) | 100% (inactive) | 0.02 (inactive) | 1% (inactive) | -1.71% (inactive)
4 | COc1ccc(CNCCC(c2ccc(F)cc2)c2ccc(OC(C)C)cc2)cc1OC (stereo not drawn) | 97.9% (inactive) | 105% (inactive) | 105% (inactive) | 119% (inactive) | 110% (inactive) | 66.1 | 227% (inactive) | 64.5% (active) | 91.3% (inactive) | -14% (inactive) | 24.3% (inactive) | 38.1% (inactive) | 0.54% (inactive) | 113% (inactive) | -0.04 (inactive) | -1% (inactive) | 2.89% (inactive)
5 | CC12CCC(C(=O)NCc3ccc4c(c3)OCO4)(CC1=O)C2(C)C (stereo not drawn) | 100% (inactive) | 98.6% (inactive) | 103% (inactive) | 102% (inactive) | 107% (inactive) | 60.9 | 252% (inactive) | 0.59% (inactive) | 113% (inactive) | 0% (inactive) | -30.8% (inactive) | 4.11% (inactive) | -1.56% (inactive) | 105% (inactive) | 0.08 (inactive) | 6% (inactive) | -1.05% (inactive)
6 | CC(=O)Oc1ccc(C(c2ccc(OC(C)=O)cc2)c2ccccn2)cc1 | 98.9% (inactive) | 104% (inactive) | 99.6% (inactive) | 125% (inactive) | 117% (inactive) | 63.6 | 203% (inactive) | -42% (inactive) | 105% (inactive) | 4% (inactive) | -25.8% (inactive) | -3.7% (inactive) | -1.07% (inactive) | 106% (inactive) | 0.08 (inactive) | 6% (inactive) | -7.94% (inactive)
7 | CCCCNc1ccc(C(=O)OCCN(C)C)cc1 | 101% (inactive) | 109% (inactive) | 98.9% (inactive) | 103% (inactive) | 97.3% (inactive) | 63.6 | 212% (inactive) | 5.77% (inactive) | 106% (inactive) | -1% (inactive) | -12.7% (inactive) | 5.38% (inactive) | -3.28% (inactive) | 101% (inactive) | -0.01 (inactive) | 15% (inactive) | 19.8% (inactive)
8 | CCOC(=O)N1CCc2[nH]c3ccc(C)cc3c2C1 | 95.5% (inactive) | 102% (inactive) | 103% (inactive) | 140% (inactive) | 103% (inactive) | 64.6 | 175% (inactive) | -3.67% (inactive) | 110% (inactive) | -1% (inactive) | -9.79% (inactive) | 4.56% (inactive) | 14.9% (inactive) | 105% (inactive) | 0.25 (inactive) | -9% (inactive) | -4% (inactive)
9 | O=C(O)C(O)c1ccccc1 (stereo not drawn) | 101% (inactive) | 95.6% (inactive) | 105% (inactive) | 99.1% (inactive) | 102% (inactive) | 53.8 | 90.5% (inactive) | -6.45% (inactive) | 96.6% (inactive) | 5% (inactive) | 3.86% (inactive) | -5.56% (inactive) | 1.56% (inactive) | 104% (inactive) | -0.12 (inactive) | 12% (inactive) | -3.11% (inactive)
10 | COc1cc(C(=O)Nc2cccc(-c3nnc(-c4ccco4)o3)c2)ccc1OC(C)=O | 103% (inactive) | 103% (inactive) | 104% (inactive) | 109% (inactive) | 107% (inactive) | 52.3 | 52.3% (active) | 12.5% (inactive) | 109% (inactive) | 5% (inactive) | 3.82% (inactive) | 64.4% (active) | 2.66% (inactive) | 106% (inactive) | 0.17 (inactive) | -5% (inactive) | -10.9% (inactive)
11 | Cc1ccccc1NC(=O)c1c(C)cc(=O)oc1C | 106% (inactive) | 101% (inactive) | 113% (inactive) | 84.8% (inactive) | 99.2% (inactive) | 67.4 | 771% (inactive) | 5.77% (inactive) | 83.4% (inactive) | 4% (inactive) | -4.18% (inactive) | -11.4% (inactive) | 1.91% (inactive) | 92.7% (inactive) | -0.2 (inactive) | -3% (inactive) | -1.71% (inactive)
12 | CC(C)CN1CCN(Cc2ccc3ncccc3c2)CC1CCO (stereo not drawn) | 103% (inactive) | 96.2% (inactive) | 118% (inactive) | 84.8% (inactive) | 103% (inactive) | 62 | 290% (inactive) | 4.73% (inactive) | 95% (inactive) | -1% (inactive) | -8.31% (inactive) | -6.16% (inactive) | 1.7% (inactive) | 103% (inactive) | 0.24 (inactive) | -9% (inactive) | 6.11% (inactive)
13 | CN(C)CCC(c1ccccc1)c1ccccn1 (stereo not drawn) | 97.2% (inactive) | 130% (inactive) | 97.9% (inactive) | 83.6% (inactive) | 86.1% (inactive) | 64.9 | 139% (inactive) | 14.2% (inactive) | 93.1% (inactive) | 3% (inactive) | -2.11% (inactive) | -9.57% (inactive) | -0.43% (inactive) | 97.8% (inactive) | -0.35 (inactive) | 12% (inactive) | 8.19% (inactive)
14 | COc1cccc(=O)c2c(C)n(CC(=O)c3ccccc3)c(C)c12 | 100% (inactive) | 102% (inactive) | 95.1% (inactive) | 113% (inactive) | 113% (inactive) | 58.2 | 203% (inactive) | -72.7% (inactive) | 96.3% (inactive) | -1% (inactive) | -13.2% (inactive) | -9.87% (inactive) | 2.5% (inactive) | 98.8% (inactive) | 0.33 (inactive) | -32% (inactive) | -2.03% (inactive)
15 | O=C(Nc1ccc(Cl)cn1)Nc1ccccc1Cl | 103% (inactive) | 105% (inactive) | 107% (inactive) | 111% (inactive) | 102% (inactive) | 64.5 | 144% (inactive) | -3.77% (inactive) | 93.6% (inactive) | 2% (inactive) | -0.99% (inactive) | -8.05% (inactive) | 23.4% (active) | 105% (inactive) | -0.55 (inactive) | -4% (inactive) | -11.9% (inactive)
16 | COc1ccc(C2CC(c3c(O)cc(C)oc3=O)=NCCS2)c(OC)c1 (stereo not drawn) | 102% (inactive) | 108% (inactive) | 111% (inactive) | 86.8% (inactive) | 96.4% (inactive) | 64.5 | 818% (inactive) | 36.9% (inactive) | 92% (inactive) | 1% (inactive) | 19.6% (inactive) | 1.7% (inactive) | 0.66% (inactive) | 108% (inactive) | 0.14 (inactive) | -46% (inactive) | -4.64% (inactive)
17 | Cc1ccccc1C(=O)NNc1ncnc2c1cnn2C | 104% (inactive) | 103% (inactive) | 91.2% (inactive) | 103% (inactive) | 112% (inactive) | 64.9 | 146% (inactive) | 3.99% (inactive) | 104% (inactive) | -2% (inactive) | -18.4% (inactive) | 15.7% (inactive) | -4.35% (inactive) | 107% (inactive) | 0.08 (inactive) | -17% (inactive) | 6.83% (inactive)
18 | N/C(=N\OC(=O)c1cccc(Br)c1)c1ccncc1 | 103% (inactive) | 105% (inactive) | 106% (inactive) | 111% (inactive) | 94.2% (inactive) | 62.9 | 166% (inactive) | 9.63% (inactive) | 106% (inactive) | -2% (inactive) | -7.41% (inactive) | 43.1% (inactive) | 4.2% (inactive) | 100% (inactive) | -0.115 (inactive) | 8% (inactive) | -4.57% (inactive)
19 | Cc1ccc2c(c1)c(C)cc(=O)n2CCC(=O)O | 101% (inactive) | 102% (inactive) | 98.6% (inactive) | 116% (inactive) | 102% (inactive) | 61.6 | 210% (inactive) | 13.2% (inactive) | 97.2% (inactive) | 17% (inactive) | 4.73% (inactive) | 11.3% (inactive) | 1.4% (inactive) | 101% (inactive) | -0.24 (inactive) | 3% (inactive) | -20% (inactive)
